# Reference: ChEMBL document CHEMBL4513216, “Probing the Open Global Health Chemical Diversity Library for Multistage-Active Starting Points for Next-Generation Antimalarials” (ACS Infect Dis, 2020)
# The campaign covered roughly 69,000 compounds. About 8,600 (12%) showed an effect of 50% or more. The entries come from a sample that favours strong results as a whole.
# System: Plasmodium berghei
# Assay: Screen against P. berghei liver stage (PbLuc), transformed with Luciferase, at 10uM
# Format: functional, HepG2
# Conditions: tested at 10 uM
row,SMILES,INHIBITION [%]
1,CC(C)Nc1nc2c(cc1C(=O)NCC1CC1)CCNCC2,32.7
2,CC1CCN(c2ncc(-c3ccccc3F)c(-c3nccn3C)n2)CC1,72.05
3,O=C(Nc1nncs1)C1CSCN1C(=O)C1CCCC1 (stereo unspecified),20.5
4,Cc1nnc(CN(Cc2ccc3c(c2)OCO3)C2CCC(C)CC2)o1 (stereo unspecified),-45.9
5,Cc1ccc(C(CNCc2ncc[nH]2)N2CCOCC2)s1 (stereo unspecified),60.3
6,COc1c(C)cnc(CN2CCC(N(C)C(C)C(N)=O)CC2)c1C (stereo unspecified),90
7,Cc1cc(CN(C)C(=O)c2ccc(Cl)cc2N2CCCC2=O)no1,-9.37
8,Cc1ccc(N2CCc3sc(C(=O)N4CCOCC4)cc32)nn1,-34
9,CCn1ccnc1CN1CCN(CC(O)c2ccc(OC)cc2)CC1 (stereo unspecified),0.8
10,Cc1cc(C)c(CNC(=O)Cc2ccc3c(c2)CCCC3)c(=O)[nH]1,40
11,c1ccc2c(c1)CCN2c1nc(N2CCOCC2)c2nn[nH]c2n1,39.9
12,O=C(CCOc1ccc(F)cc1)N1CCCC1Cn1cccn1 (stereo unspecified),30.6
13,Cc1ccc(N2CCC3(CCN(Cc4csc(C)n4)CC3)CC2)nn1,58.7
14,Cc1ccc(CN2CCOCS2(=O)=O)cc1F,38
15,COc1ccc(NC(=O)Nc2c(O)c3ccccc3oc2=O)cc1,33.6
16,COc1ccc2nc(NC(=O)c3c(C(=O)O)cnn3C)sc2c1,28.7
17,O=C(c1ccc2c(c1)CCC2)N1CCn2ncnc2C1,40.4
18,N#Cc1cccc(CN2C(=O)C3(CCNCC3)Nc3ccccc32)c1,25.5
19,CC(C)c1nccc(CN2CCCC(O)(CN(C)C)CC2)n1 (stereo unspecified),-3.55
20,c1cnc(-c2cnc(N3CCSCC3)nc2C2CCCO2)cn1 (stereo unspecified),27.9
21,c1cnc(NCc2cncc3c2CCN(Cc2cccs2)C3)nc1,-38.7
22,Cc1ncc2c(n1)CN(Cc1nc3c(F)cccc3[nH]1)CC2,0.902

row,SMILES,INHIBITION [%]
1,Cc1ccc(S(C)(=O)=O)cc1NCC(=O)NCCC1=CCCCC1,-50.7
2,Cc1ccc(CN2CCC3(CCCN(Cc4ccc(F)c(F)c4)C3)C2)o1 (stereo unspecified),54.7
3,CSc1ccccc1C(C(=O)O)N1CCN(Cc2ccccn2)CC1 (stereo unspecified),33.5
4,Oc1nnc(-c2ccccc2)c2sc(N3CCCCC3)nc12,57
5,COc1ccc(CN2CC[C@H]3[C@H]2CC(=O)N3Cc2cccc(C)n2)cc1,-31.9
6,COc1ccccc1CNC(=O)N1CCCC(CO)C1 (stereo unspecified),-10.7
7,CCOCC1CN(C(=O)c2ccco2)Cc2cnn(CC)c21 (stereo unspecified),78.8
8,O=C1[C@H]2CN(Cc3ccncc3)C[C@H]2CN1c1cncnc1,32.8
9,O=C(Nc1nnc(N2CCCCC2)[nH]1)c1cccs1,-20.6
10,COc1cc(CNCc2ccco2)ccc1OCCO,10.6
11,O=C(CN1CCC(C(=O)c2cc(F)ccc2F)CC1)NC1CCCC1,51.3
12,CC(C)n1ccnc1CN1CCCN(C(=O)c2cnn(C)c2)CC1,10.9165
13,O=C(Nc1cccnc1-n1cc(Cl)cn1)C1CCCCC1,52.6
14,CC(c1ccc(F)cc1F)N1CCN(CCC(=O)O)CC1 (stereo unspecified),-17.7
15,CCc1noc(-c2cccc(OCC(=O)NC(C)C)c2)n1,48.7
16,CCOCC(O)CN1CCN(C(=O)c2ccsc2)CC1 (stereo unspecified),43.4
17,O=C(Cn1ccc2ccccc21)Nc1cc(N2CCOCC2)ncn1,30.5
18,Cc1cnn(CC2CCCCN2C(=O)c2n[nH]c3ccccc23)c1 (stereo unspecified),-43.5
19,CCCn1cc(-c2cc(-c3ccoc3)c(C#N)c(N)n2)c(C)n1,-24
20,CC(=O)N(Cc1noc(C)n1)C1CCN(Cc2ncc(C(C)C)o2)C1 (stereo unspecified),11.6
21,CCN(CC(=O)Nc1cc(Cl)ccc1C)C(=O)c1ccc(=O)[nH]n1,23.2
22,Cc1c(C(=O)N2CCC(C(=O)c3nc4ccccc4s3)CC2)cnn1C,11.025

row,SMILES,INHIBITION [%]
1,COc1ccccc1CC(C)CC(=O)N(C)Cc1cc(C)on1 (stereo unspecified),14.7
2,CC(C)N(Cc1ccc(C#N)cc1)C(=O)Nc1ccncc1,44
3,CN(Cc1cc(=O)c(O)co1)C1CCCN(c2ccccc2)C1 (stereo unspecified),7.93
4,COc1c(C)cnc(CSc2nnc(C)s2)c1C,-40.3
5,Cn1cccc1CN1CCC2(CC1)CC(Oc1cccnc1)C2,24.6
6,CCC(=O)NCc1ccc(N2CCCCC2)cc1,-0.578
7,Cc1c(Cl)c(C(F)(F)F)nn1C(C)C(=O)NN1CCN(C)CC1 (stereo unspecified),35.7
8,c1cnc(N2CCO[C@H]3CN(Cc4csnn4)C[C@H]32)cn1,23.3
9,Cc1cc(NCCO)nc(N2CCC(Cc3ccccc3)CC2)c1C#N,29.1
10,OCCN1CCN(Cc2coc(-c3cccc(F)c3)n2)CC1,48.4
11,O=C(CC1CC1)N[C@@H]1CN(Cc2ccco2)C[C@@H]2CCCO[C@@H]21,-2.17
12,O=C1Nc2ccccc2CC12CCCN2Cc1cccnc1 (stereo unspecified),-2.28
13,Cc1ncnc2c1CCN(C(=O)N(C)C)CC2,80.1
14,O=C(CN(Cc1ccccc1)CC1CCOCC1)Nc1nccs1,-1.53
15,Cc1nccn1CC1CCCN(C(=O)c2cnn(C)c2)C1 (stereo unspecified),20.4
16,Cc1nc(CN2CCN(C(=O)NC(C)c3cccnc3)CC2)cs1 (stereo unspecified),41.5
17,CNC(=O)[C@H]1C[C@H]2OCC[C@H]2N(Cc2cccc3ccccc23)C1,-6.32
18,Cc1ccc(C(=O)N(C)CCOc2ccccc2F)c(=O)[nH]1,-10.3
19,CN1CCC2(CC1)CN(C(=O)c1ccncc1)Cc1ccccc12,57.9
20,CCN(CC)Cc1ccc(C(=O)NC2CCc3cc(Br)ccc32)o1 (stereo unspecified),36.7
21,COc1cccc(OCC2CCCN(C(=O)c3cc(C)n[nH]3)C2)c1 (stereo unspecified),10.5
22,Cc1csc2c(N3CCC(NCCCC4CCOC4)CC3)ncnc12 (stereo unspecified),55.8
